ALDH1A1 block: inhibitors of human aldehyde dehydrogenase 1A1; 220,000 compounds, 7.3% hits; AID 1030; P00352; Purified ALDH1A1, NADH fluorescence, propionaldehyde substrate; Potency, µM (series often up to 75.3 µM), without a hit: at the highest dose activity, negative = inhibition, hits mostly inhibitors;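 also: potency is read from the fitted curve at half-maximal effect; plate controls were no enzyme wells and a reference inhibitor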
Target sequence (P00352 whole entry, looked up): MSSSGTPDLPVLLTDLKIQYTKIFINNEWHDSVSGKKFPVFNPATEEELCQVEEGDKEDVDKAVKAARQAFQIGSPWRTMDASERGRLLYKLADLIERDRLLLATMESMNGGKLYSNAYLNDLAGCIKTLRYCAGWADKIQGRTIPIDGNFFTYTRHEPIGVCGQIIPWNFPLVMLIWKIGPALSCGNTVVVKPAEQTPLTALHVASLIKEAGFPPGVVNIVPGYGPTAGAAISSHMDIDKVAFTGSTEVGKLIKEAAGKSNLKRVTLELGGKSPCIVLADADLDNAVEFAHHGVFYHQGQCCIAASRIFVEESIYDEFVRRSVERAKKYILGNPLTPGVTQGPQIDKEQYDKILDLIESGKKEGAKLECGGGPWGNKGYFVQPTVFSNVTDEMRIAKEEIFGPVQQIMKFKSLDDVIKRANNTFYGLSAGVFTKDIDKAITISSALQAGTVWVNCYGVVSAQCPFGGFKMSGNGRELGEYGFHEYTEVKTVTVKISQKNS
GoLoco inh red: blocks human Gai1 binding to RGS12 GoLoco peptide, red readout | P63096 | 230,000 compounds, 0.44% hits | AID 880 | Potency, µM (highest dose often 61.6 µM), without a hit: at the top dose activity, negative = inhibition, actives largely listed as inhibitors | Gai1:RGS12 GoLoco peptide FP, rhodamine, 10 min; active = well fitted inhibition curve with a large enough effect, not every such curve was filed as active; inactive = no such curve, though single readings can be large or run the other way; also: potency is read from the fitted curve at half-maximal effect; nearly all actives have a fitted effect of over 30% in size
FBPA coupling cs: counter-screen for Giardia aldolase inhibitors: coupling enzyme system | coupling enzyme system counterscreen, AmpLite Red fluorescence | 290,000 compounds, 0.67% hits | activity change, negative = inhibition, % at 58.2 µM, hits read low; in the data active = activity change below about -30%
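Compounds tested against the coupling enzymes alone at 57.5 uM final; readout was AmpLite Red fluorescence (525/598 nm) after 20 min at RT.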
Sfp PPTase inh: Sfp phosphopantetheinyl transferase inhibition; Q9F4F7; Biochemical Sfp PPTase activity, qHTS; Potency, µM, for the others: largest response in the series, negative = inhibition, most hits filed as inhibitors; 310,000 compounds, 3.5% hits; active = well fitted curve in the direction sought with a large enough effect; inconclusive = small, poorly fitted or top-dose-only effect, or another doubt; inactive = no such curve, though single readings can be large; an effect the other way counts as inactive or inconclusive;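 also: the enzyme is Sfp with the accession as filed and its product quenches rhodamine fluorescence; potency is read from the fitted curve at half-maximal effect; 0% = enzyme reaction without inhibitor and -100% = no enzyme wells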
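Fluorescence-quenching assay with 15 nM Sfp, 5 uM rhodamine-CoA and 12.5 uM BHQ-2-labelled ybbR peptide in pH 7.6 Hepes/MgCl2 buffer. Enzyme was pre-incubated with compound for 15 min at room temperature. Rate was taken from the 30-min fluorescence change (525/598 nm).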
KDM4E inh: JMJD2E (human) inhibition | JMJD2E catalytic domain, FDH-coupled NADH fluorescence (FDH is formaldehyde dehydrogenase) | Potency, µM (highest dose often 57.1 µM), inactives show at the top dose activity change, negative = inhibition, usual class: inhibitors | B2RXH2 | 230,000 compounds, 1.6% hits | AID 2147;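 also: potency is read from the fitted curve at half-maximal effect; 0% = wells with enzyme and -100% = buffer wells without enzyme; nearly all actives have a fitted effect of over 50% in size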
NPSR antag: antagonists of human neuropeptide S receptor cAMP signaling; Q6W5P4; CHO-NPSR cells, cAMP TR-FRET, antagonist mode; Potency, µM (titrated, usually from 38.3 µM), inactives show at the top dose activity change, negative = inhibition, actives largely listed as inhibitors; 220,000 compounds, 1% hits; AID 1461; active = well fitted curve in the direction sought with a large enough effect; inconclusive = small, poorly fitted or top-dose-only effect, or another doubt; inactive = no such curve, though single readings can be large; an effect the other way counts as inactive or inconclusive; also: potency is read from the fitted curve at half-maximal effect; nearly all actives have a fitted effect of over 50% in size
* marks the source's active call; other numbers are inactive results; ? = inconclusive; . = no result shown; ! = not confirmed by another sample; [ ] = another dose, or the depositor's remark. Most compounds without a hit are left out; they make up all but 8.5% or so of the library. Unless noted, calls follow the shape of the dose curve; as a rule, active = well fitted inhibition curve with a large enough effect (not every such curve was filed as active); inconclusive = small, poorly fitted or top-dose-only effect, or another doubt; inactive = no such curve, though single readings can be large or run the other way. Unless noted, % is scaled to controls: 0 for no effect and ±100 for the full control effect.

SMILES	ALDH1A1 block	GoLoco inh red	FBPA coupling cs	Sfp PPTase inh	KDM4E inh	NPSR antag
N#CC1(C#N)C(c2ccccc2)OC23CCCCC2C1(C#N)C(=N)O3 (configuration not stated)	?	-126.2%	0.0	4.7%	?	15.3%
O=C(O)c1ccc(NC2=C(n3nnc4ccccc43)C(=O)c3ccccc3C2=O)cc1	.	-1.4%	-32.7*	6.8%	-11.4%	1.6%
Cc1oc(-c2ccccc2Cl)nc1CN1CCCCC1c1cccnc1 (configuration not stated)	-1.2%	21.8%	-3.0	2.0%	22.4µM*	17.9%
Cc1cc(-c2n[nH]c(=S)n2/N=C/c2ccc(C)s2)n[nH]1	-10.0%	3.4%	0.0	-17.4%	-10.7%	-5.1%
CC(=O)N1CCN(C2=NC(=O)C(=C3CCCCC3)S2)CC1	12.6µM*	-0.5%	-2.1	17.6%	7.0%	-10.1%[46.1 µM]
CC(=O)N1c2ccc(S(=O)(=O)N3CCCC3C(=O)Nc3ccc(C)cc3)cc2CC1C (configuration not stated)	.	.	2.2	15.4%	.	.
O=S(=O)(Oc1ccc(Cl)cc1)c1ccccc1	.	.	-16.1	2.7%	.	.
O=C(CSc1cccc[n+]1[O-])Nc1ccccc1Oc1ccccc1	14.1µM*	-12.0%	-2.3	39.8µM*	-8.2%	?
CCN(CC)S(=O)(=O)c1ccc(OCC(=O)NC2CCS(=O)(=O)C2)c([N+](=O)[O-])c1 (configuration not stated)	14.1µM*	-27.3%	1.0	12.1%	4.9%	11.8%
Cn1c(SCC(=O)c2ccccc2)nnc1-c1cnccn1	20µM*	-0.1%	1.9	?	-8.6%	5.4%[46.1 µM]
COc1cccc(-c2c(C(=O)N/N=C(\C)c3cccs3)nnn2-c2nonc2N)c1	.	.	1.4	13.2%	.	.
CCN(CC)COC(=S)S	2.82µM*	-7.9%[14.2 µM]	.	.	.	.
CCOc1cc(C(=S)N2CCCC2)ccc1O	.	.	6.4	35.5µM*	.	.
Cn1c(C(=O)N2CCCC(C(=O)c3ccc(C(F)(F)F)cc3)C2)cc(=O)n(C)c1=O (configuration not stated)	8.0%	7.5%	1.4	24.6%	-4.9%	6.8%
C=CCNCCCCOc1cccc(Br)c1	?	-13.4%	-2.8	44.7µM*	?	-1.2%
Cc1ccc2c(c1)N(C(=O)CCC(=O)NC1CCC(C)CC1)CCO2 (configuration not stated)	.	.	-0.6	10.8%	.	.
CCN1CCN(C2=C(NS(=O)(=O)c3ccc(Br)cc3)C(=O)c3ccccc3C2=O)CC1	.	.	.	-13.2%	.	.
CCC(C)[C@H]1COCCS(=O)(=O)N1Cc1ccc(Br)cc1 (some centres not stated)	.	.	0.6	12.5%	.	.
CCC(=O)Nc1nc2ccc(S(C)(=O)=O)cc2s1	2.2%	-10.9%	-2.1	17.4%	-3.8%	-11.8%[46.1 µM]
CCC1C(=O)CC2CCN3C(=O)CCC1C23 (configuration not stated)	.	.	0.7	15.4%	.	.
Cc1csc(CNC(=O)c2ccc(OC3CCN(CCc4ccccc4)CC3)cc2)n1	.	.	.	10.7%	.	.
Cc1c(C)c2ccc(OCC(=O)NCCN3CCOCC3)cc2oc1=O	.	.	.	4.9%	.	.
COc1ccc(CONc2ncnc3nonc23)cc1[N+](=O)[O-]	14.1µM*	9.4%	1.3	12.8%	1.3%	-1.3%
O=C(O)CCCn1cc(NC(=O)c2sc3ccccc3c2Cl)cn1	.	.	.	9.7%	.	.
O=C1OC2(c3cc(Br)c(O)c(Br)c3Oc3c2cc(Br)c(O)c3Br)c2c(Cl)c(Cl)c(Cl)c(Cl)c21	25.1µM*	0.794µM*	.	.	.	.
SMILES	ALDH1A1 block	GoLoco inh red	FBPA coupling cs	Sfp PPTase inh	KDM4E inh	NPSR antag
CC(C)(C)OC(=O)NC1CC2CCCC(C1)N2Cc1ccccc1 (configuration not stated)	.	.	6.2	18.2%	.	.
COc1ccccc1CNc1ncc(-c2ccccc2)n1C	.	.	-3.6	-18.6%	.	.
O=C(NCCCCCNC(=O)c1ccco1)c1ccco1	28.2µM*	1.0%	1.9	4.6%	-2.8%	-1.3%[46.1 µM]
O=C(NNC(=O)c1cccnc1SCc1cccc([N+](=O)[O-])c1)c1ccccn1	-0.2%	8.3%	-0.5	2.4%	10µM*	20.5%
O=C(NCCCn1ccnc1)/C(=C\c1ccc(Br)cc1)NC(=O)c1ccccc1	.	.	.	10.7%	.	.
Cc1ccsc1/C=C1\SC(N2CC(C)OC(C)C2)=NC1=O (configuration not stated)	17.8µM*	2.4%	0.7	5.0%	-6.0%	-17.0%
O=C(CCC(=O)Nc1ccc(F)cc1)N/N=C/c1cccc(Br)c1	.	.	-30.6*	-5.2%	.	.
Cc1nc(N2N=C(c3ccc(Cl)cc3)CC2c2ccco2)sc1C(=O)N(C)C (configuration not stated)	?	24.1%	0.0	25.1µM*	?	-32.0%
C/C(=N\NC(=S)NC(C)C)c1ccc2c(c1)OCCO2	17.4%	4.7%	-0.5	-7.0%	-7.2%	-22.1%
COCCNc1nc(C)c(C(C)=O)s1	?	5.5%	2.6	16.1%	-8.0%	5.7%
CCOC(=O)C1CCN(C(=O)C2COc3ccccc3O2)CC1 (configuration not stated)	.	.	2.3	10.9%	.	.

High-throughput results as filed in PubChem.
